Test results reported in ChEMBL document CHEMBL4513216, “Probing the Open Global Health Chemical Diversity Library for Multistage-Active Starting Points for Next-Generation Antimalarials” (ACS Infect Dis, 2020).
Screen size: about 69,000 compounds; about 8,600 (12%) showed an effect of 50% or more. Many of the other results were omitted from the sample, so strong results are more common in it than they were.

The molecules below were run on Plasmodium berghei (assay: Screen against P. berghei liver stage (PbLuc), transformed with Luciferase, at 10uM). Settings: tested at 10 uM.
Type: functional, HepG2

SMILES	INHIBITION [%]
Cn1cc(CN2CCC3(CCN(c4cnn(C)c4)C3=O)C2)cn1 (centres undefined)	14.8
CCOCC1CN(S(=O)(=O)C2CC2)Cc2ncn(CC3CC3)c21 (centres undefined)	7.53
COCc1cc(NCc2ccccc2-n2cncn2)ncn1	15.7
O=S(=O)(c1cccs1)N1CCCC2(COCCN(c3cccnc3)C2)C1 (centres undefined)	82.3
Fc1ccc(-c2nnc(CN3CCCC3Cn3cccn3)o2)cc1 (centres undefined)	11.6
CS(=O)(=O)NCc1cncc2c1CCN(C(=O)c1ccccn1)C2	16.4
N#Cc1cc(S(N)(=O)=O)ccc1N1CCN(c2ccccc2)CC1	-33.7
CCS(=O)(=O)NCc1cccnc1N1CCCC(O)C1 (centres undefined)	89.1
CCc1cnc(N2CC[C@H]3[C@@H]2CCC(=O)N3CC2CCOCC2)nc1	51.2
CC(C)c1cnc(CN2CCCC(c3cc(C(N)=O)[nH]n3)C2)o1 (centres undefined)	-0.113
CS(=O)(=O)N1CCC(CNc2cc(Cl)ccc2C#N)CC1	-13.9
O=C1[C@H]2CN(Cc3cccs3)C[C@H]2CN1CCN1CCCC1	9.97
O=C(Nc1cccnc1)C1=NN(c2ccccc2)C(=O)CN1	-141
CCN1Cc2cc(OC)ccc2N(CC(C)(C)O)CCC1=O	17.7
CCc1c(C)nc2cc(C3CCN(Cc4ccc(F)cc4)C3)nn2c1O (centres undefined)	66.5
CC(Cn1cc(Br)cn1)C(=O)Nc1ccc(C(N)=O)cc1 (centres undefined)	72.7
Cc1nc(C2NC3(CCCC3)C(=O)N2CC2CC2)cs1 (centres undefined)	47.7
CNc1oc(-c2cc(S(=O)(=O)N3CCCCCC3)c(C)o2)nc1C#N	39.5
CC1(C)CC(N(Cc2ccccc2)Cc2cccnc2)CC(C)(C)N1	65.4
N#Cc1ccccc1N1CCCN(CC(=O)Nc2ccccc2Cl)CC1	63.7
O=C(N1CCCC1)N1CCn2c(nnc2C2CCCN2)C1 (centres undefined)	27.5
Cc1ccccc1N1CCN(C(=O)CCc2nncn2C)C(C)C1 (centres undefined)	8.38
O=C(C1CCCO1)N1CCC(O)(Cn2ccc3ccncc32)CC1 (centres undefined)	-45.4

SMILES	INHIBITION [%]
CCC1CN(Cc2cccc(C(=O)N(C)C)c2)CCN1CCOC (centres undefined)	-34
O=C(NCc1nnc2n1CCCCC2)N(CC1CCOC1)C1CC1 (centres undefined)	55
CCC(CO)NCc1ccc(-c2ccc(F)cc2)o1 (centres undefined)	14.4
Cc1ccc(CN2CCC3(CCN(Cc4ccncc4)CC3)CC2)cc1	33
CCC(CC)C(=O)NS(=O)(=O)c1ccc(C#N)cc1C(F)(F)F	11.9
Cc1cnnn1Cc1nnn2c1CN(Cc1ccccn1)CCC2	42.6
Cc1ncc2c(n1)CN(CC(O)COc1ccc(C#N)cc1)CC2 (centres undefined)	-78
COCCc1noc(Cn2c(=O)[nH]c3ccccc32)n1	-16.5
O=S1(=O)NC[C@H]2CCN(Cc3ccccc3)CC[C@H]21	12.7
CN(Cc1nncn1-c1cccc(C(F)(F)F)c1)S(C)(=O)=O	-19.1
c1cnc(N2CCO[C@H]3CN(Cc4ccsc4)C[C@H]32)nc1	42.7
Cc1ccc(CN2C[C@H](OCCN(C)C)[C@H]3COC[C@H]32)o1	14.6
Cc1cc(C2CCCCN2C(=O)CN2C(=O)OC(C)(C)C2=O)no1 (centres undefined)	47.2
CCCn1nccc1NC(=O)CN1CCCC1Cn1cc(C)cn1 (centres undefined)	42.3
CC(C)CN1CCC2(C=C(C(=O)N3CCCC3)c3ccccc32)CC1	-17
CC(C)NC(=O)Nc1ccc(CNCc2cccc(C#N)c2)cc1	43.7
Cc1nc2[nH]cc(C(=O)N3CCCCC3c3ccc(F)cc3)c(=O)n2n1 (centres undefined)	57.1
CN(C)c1cc(C2CCCN(C(=O)c3noc4c3CCCC4)C2)ccn1 (centres undefined)	65.7
CC(C)c1nccc(CN(C)Cc2cccc(-n3cccn3)c2)n1	6.9
Cn1nc(C(=O)NCc2ccc(Cl)cc2)c2c1CCS(=O)(=O)C2	53.2
CCc1nnc2n1CCN(C(=O)c1cc3cc(C)ccc3[nH]1)C2	10
Cc1[nH]c2c(C)ccc(C)c2c1CC(=O)NCCCNc1cccnc1	36.7
Cc1ccc(CN2CCC3(CCCN3S(C)(=O)=O)CC2)s1	25.8

SMILES	INHIBITION [%]
CN(C)C(=O)CO[C@H]1CN(Cc2ccccc2)[C@@H]2CCCO[C@H]12	3.3
CCS(=O)(=O)c1ccc(N2CCC(N)CC2)cc1	12.2
CS(=O)(=O)N1CCc2ccc(C(=O)N3CCn4ncnc4C3)cc21	-4.68
Cc1nnc(N2CCCC2)c(C(N)=O)c1C	6.24
CC(C)(C)c1n[nH]c(C2CN(C(=O)CCc3ccco3)CCO2)n1 (centres undefined)	18.15
Fc1cccc(N2CCOC3(CCCN(c4nncs4)C3)C2)c1 (centres undefined)	-22.5
O=C(CN1CCCC(c2ccn[nH]2)C1)N1CCCc2ccccc21 (centres undefined)	21.8
O=C(O)c1ccnc(SCC(F)(F)F)c1	57
CCOCCN(C)C(=O)Nc1cccc2c1CCN(CC)C2	3.48
CC(C)c1noc(CCC(=O)NC(C)c2ccccn2)n1 (centres undefined)	-40.96
c1ccc2nc(N3CCCC(Cn4cncn4)C3)cnc2c1 (centres undefined)	-2.55
COCCN(C)C[C@@H]1CCC[C@@H]2CN(c3ncccn3)C[C@@H]21	26
COC(=O)C(C)(C)NC(=O)C1CC(=O)N(C)C1 (centres undefined)	35.1
Cc1ccc(C(C)N(C)C(=O)c2ccc(=O)n(C)c2)s1 (centres undefined)	37.4
CC(c1nnc(-c2cccs2)o1)N1CCn2c(nnc2C2CC2)C1 (centres undefined)	51.5
CC(C)c1noc(CCC(=O)NC(C)c2nnc3n2CCC3)n1 (centres undefined)	20.6
CNC(=O)N1CCN(C(=O)N(C)C)CC2(CC(=O)N(C)C2)C1 (centres undefined)	26.3
CN(Cc1ccc(C#N)cc1)C(=O)c1ccn(C)c(=O)c1	33.4
CC1CCN(CCNC(=O)c2sccc2C2CC2)CC1	81.5
Cn1ccc(C(=O)NCc2cccc(N3CCCCC3=O)c2)cc1=O	45.9
CCN(C)c1ccc(CNC(=O)CCn2cc(C)cn2)cc1F	12.8
Cc1cc(C)n(CC2CCCN2C(=O)CCc2ccco2)n1 (centres undefined)	27.25
O=C(NC1CC1)N1CCc2ccc(=O)n(Cc3cccnc3)c2CC1	45.2
